Here are results for 53 compounds from PMC4336329 (PLoS ONE, 2015).

Molecules are shown by their SMILES. Out of some 310,000 compounds screened, about 14,000 (4.5%) showed an effect of 50% or more. The effect is printed as a negative number. What follows is part of a selection rich in strong results, with near analogues and random picks from the rest.
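Also: peak tail current of the secondary pulse compared with the same well before compound.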

Sequence of human ether-à-go-go-related gene (hERG) potassium channel (Q12809 whole entry, looked up): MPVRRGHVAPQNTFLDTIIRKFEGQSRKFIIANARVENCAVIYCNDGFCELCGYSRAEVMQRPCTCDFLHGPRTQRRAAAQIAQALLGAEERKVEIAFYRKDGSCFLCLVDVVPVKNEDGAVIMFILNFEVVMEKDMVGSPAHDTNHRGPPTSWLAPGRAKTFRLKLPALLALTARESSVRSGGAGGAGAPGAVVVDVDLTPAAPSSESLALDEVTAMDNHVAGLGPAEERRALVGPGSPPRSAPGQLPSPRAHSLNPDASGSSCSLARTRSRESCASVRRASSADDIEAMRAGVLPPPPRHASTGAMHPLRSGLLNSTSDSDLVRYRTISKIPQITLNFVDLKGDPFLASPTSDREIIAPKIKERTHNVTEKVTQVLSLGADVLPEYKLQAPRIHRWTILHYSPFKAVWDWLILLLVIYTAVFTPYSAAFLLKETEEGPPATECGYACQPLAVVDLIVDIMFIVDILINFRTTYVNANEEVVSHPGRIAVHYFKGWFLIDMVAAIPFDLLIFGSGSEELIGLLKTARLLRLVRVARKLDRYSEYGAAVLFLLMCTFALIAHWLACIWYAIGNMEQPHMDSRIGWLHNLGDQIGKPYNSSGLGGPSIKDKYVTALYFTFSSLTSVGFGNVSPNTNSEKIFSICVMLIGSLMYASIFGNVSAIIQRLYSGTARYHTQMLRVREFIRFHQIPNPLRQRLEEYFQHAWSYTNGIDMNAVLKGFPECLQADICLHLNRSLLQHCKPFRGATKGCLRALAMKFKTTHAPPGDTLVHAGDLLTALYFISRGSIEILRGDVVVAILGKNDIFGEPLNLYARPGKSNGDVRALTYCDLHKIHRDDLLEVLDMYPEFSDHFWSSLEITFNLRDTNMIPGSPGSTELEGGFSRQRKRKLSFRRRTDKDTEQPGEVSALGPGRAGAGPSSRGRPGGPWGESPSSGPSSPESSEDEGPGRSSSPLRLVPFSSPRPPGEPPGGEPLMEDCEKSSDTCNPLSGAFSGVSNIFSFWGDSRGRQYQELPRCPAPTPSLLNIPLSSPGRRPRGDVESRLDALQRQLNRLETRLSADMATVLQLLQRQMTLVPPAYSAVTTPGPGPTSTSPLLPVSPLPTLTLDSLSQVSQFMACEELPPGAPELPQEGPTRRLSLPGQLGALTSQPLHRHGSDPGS

The experiment concerns the target human ether-à-go-go-related gene (hERG) potassium channel (human, UniProt Q12809). The experiment can be described thus: primary screen, population patch clamp on CHO cells stably expressing hERG; higher = less effect of the substance.
Consider `O=C(N/N=C/c1ccco1)c1ccc(NC(=O)C2CC2)cc1`, for which the “hERG current change (%, negative = inhibition) at 10uM” value was 18.2%. Turning to `Cc1cccc2c(=O)cc(C(F)(F)F)[nH]c12`, the “hERG current change (%, negative = inhibition) at 10uM” value came to 13.8%. The result for `O=C(Nc1ccc2c(c1)OCO2)C1CCCN(S(=O)(=O)c2cccs2)C1` (centres unmarked) reads 10.7%.

Take `CCOC(=O)N1CCN(c2ccc(Cl)c(Cl)c2)CC1`: the “hERG current change (%, negative = inhibition) at 10uM” value is -11.1%. With `CC/C(O)=C1\C(=O)CC(c2ccccc2)CC1=NCCC(=O)O` (centres unmarked), the “hERG current change (%, negative = inhibition) at 10uM” value amounted to 15.6%. For `CCOC(=O)c1sc(=S)n(-c2ccccc2Cl)c1C`, the “hERG current change (%, negative = inhibition) at 10uM” value was -13.8%.

On to `Cc1ccc(OCC(=O)N2CCN(C(=O)CCC3CCCC3)CC2)cc1`, for which the “hERG current change (%, negative = inhibition) at 10uM” value was -54.3%. Next, `COc1ccc(OC)c(S(=O)(=O)NC(N)=NCCc2ccccc2OC)c1`: 9.89%. The result for `CCOC(=O)N1CCC(N(CCN(C)C)C(=S)Nc2cccc(Cl)c2C)CC1` reads 12.5%; that for `C/C=C/c1ccc(OCCN2CCc3ccccc3C2)c(OC)c1`, -77.7%; that for `CCN1CCN(c2cc(C)c3cc(NC(=O)c4cccs4)ccc3n2)CC1`, -55.1%. Next, `COC(=O)CC1C(=O)NCCN1C(=O)c1c(F)cccc1F` (centres unmarked): 14.5%. For the compound `NC1=NC[C@H](Cc2ccccc2)N1CCc1cccc(F)c1`, the “hERG current change (%, negative = inhibition) at 10uM” value was 6.16%. Regarding `Cc1ccc(N/N=C/c2ccncc2)cc1.Cl`, the “hERG current change (%, negative = inhibition) at 10uM” value is recorded as 4.03%. The result for `Nc1ccccc1-c1nnc(SCc2ccccc2Cl)[nH]c1=O` reads -0.313%. The result for `Brc1ccc2c(c1)C(c1cccs1)=NNC(c1cccnc1)=N2` reads -14.5%; that for `Cc1cnc(NC(=O)CSC(=S)N2CCOCC2)s1`, 15.4%; that for `O=c1cc(CN2CCOCC2)c2ccc(O)c(O)c2o1`, 10.1%.

In the case of `Cc1cccc(/C=N/N2CCN(c3ccccc3)CC2)c1`, the “hERG current change (%, negative = inhibition) at 10uM” value was -4.38%.

`O=C(Cc1n[nH]c(=O)c2ccccc12)Nc1cccc(S(=O)(=O)N2CCCCCC2)c1`: the “hERG current change (%, negative = inhibition) at 10uM” value is -57.8%. Next, `COc1cc(CN2CCC(n3nccc3NC(=O)CCCc3ccccc3)CC2)ccc1O`: -31.1%. Next, `CSc1ccc(CN2CCC(CO)(Cc3ccc(Cl)cc3)CC2)cc1`: -81.3%. Take `O=C(Cc1coc(-c2ccc(F)cc2)n1)Nc1ccccc1`: the “hERG current change (%, negative = inhibition) at 10uM” value is reported as -15.4%. Next, `Cl.c1cc(CNC23CC4CC(CC(C4)C2)C3)ccn1`: -20.2%; `CCc1noc(C)c1C(=O)Nc1ccc(S(=O)(=O)N2CCCCC2)cc1`: -7.54%; `Cc1cc(-c2ccc(C)c(S(=O)(=O)N3CCN(c4ccccn4)CC3)c2)on1`: -21.2%. As for `O=c1c2cc3c(cc2[nH]c(=S)n1CCN1CCOCC1)OCO3`, the “hERG current change (%, negative = inhibition) at 10uM” value was 9.66%. The result for `CCN1CCN(c2nc3sc4c(c3c(=O)n2-c2ccc(OC)cc2)CCCCC4)CC1` reads -60.3%. Next, `CCN(CC(=O)NCc1ccc(F)cc1)CC(=O)Nc1ccccc1-c1ccccc1`: -16%; `COc1ccc(CNc2cc([N+](=O)[O-])ccc2OC)cc1`: -1.02%.

For the compound `COc1ccccc1-c1nnc(SCC(=O)Nc2nc(-c3ccccc3)cs2)n1C`, the “hERG current change (%, negative = inhibition) at 10uM” value was -71.8%. As to `Cc1ccc(NC(=O)C(C)OC(=O)CCNS(=O)(=O)c2ccc(C)cc2)cc1` (centres unmarked), the “hERG current change (%, negative = inhibition) at 10uM” value stood at -16.5%.

In the case of `O=C(N1CCN(c2ccc(F)cc2)CC1)C12CC3CC(CC(C3)C1)C2`, the “hERG current change (%, negative = inhibition) at 10uM” value is 5.05%. The result for `Cc1ccc(C(=O)O)cc1NC(=S)NCCc1ccccc1` reads 0.261%; that for `O=C(c1ccccc1)N1CCCCC(Sc2nnc3ccccn23)C1=O` (centres unmarked), 5.24%; that for `Cc1ccc2cc(C#N)c(N3CCN(C)CC3)nc2c1`, 2.75%. The result for `CC(Oc1ccccc1)C(=O)NNS(=O)(=O)c1ccc([N+](=O)[O-])cc1` (centres unmarked) reads 13.4%; that for `Cc1sc2nc(SCc3ccccc3)n(Cc3ccco3)c(=O)c2c1C`, -2.09%; that for `CC(C)(C)c1ccc(NC(=O)N2CCN(c3ccc([N+](=O)[O-])cn3)CC2)cc1`, -9.81%. Next, `Cc1ccc(S(=O)(=O)N(Cc2ccc(F)cc2)Cc2ccco2)cc1`: 2.28%. Turning to `O=C(/C=C/c1ccc([N+](=O)[O-])cc1)NCCSCc1ccco1`, the “hERG current change (%, negative = inhibition) at 10uM” value was -61.3%. Next, `Cc1cccnc1NC(=O)Nc1cccs1`: 12.4%. The result for `COc1ccc([N+](=O)[O-])cc1NC(=O)c1cncc(Br)c1` reads -12.2%. Next, `O=C(Nc1ccc(C(=O)N2CCCCC2)cc1)c1ccc(Br)cc1`: 3.55%.

`CCOc1ccc(NC(=O)CN2CCN(CC(=O)Nc3ccc(C(N)=O)cc3)CC2)cc1`: the “hERG current change (%, negative = inhibition) at 10uM” value was -72.6%. Next, `Cc1nc2c(c(=O)c3ccccc3n2C)c(=O)n1C1CCCCCC1`: -0.582%; `C=CCn1c(SCC(=O)Nc2ccc(F)cc2F)nnc1-c1cnccn1`: -58.8%. Next, `Cc1oc(-c2ccc3ccccc3c2)nc1CN(C)C(C)c1ccncn1` (centres unmarked): -49.8%; `Cc1ccc(-n2ncc3c(NCC4CCCO4)ncnc32)c(C)c1` (centres unmarked): 12.9%; `CCCCN(C)C1CCN(C(=S)Nc2cccc(OC)c2)CC1`: -19.9%.

In the case of `O=C([C@H](O)c1ccccc1)N1CCC[C@H]1CO`, the “hERG current change (%, negative = inhibition) at 10uM” value is 8.33%. The result for `O=C(CSc1nc2ccccc2s1)NCC1CCCO1` (centres unmarked) reads 7.82%; that for `c1coc(CNc2nc(-c3ccncc3)cs2)c1`, -3.17%.
